# Source: PubChem BioAssay (NCI)
# About 83,000 compounds went through this panel and 20% of them were active in at least one assay; those are over-represented in the sample as a whole.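 Each cell line was grown in a 96-well plate and treated with one concentration of compound for 48 hours. Values below 10 were considered active.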 Values without a mark were called inactive. The source made the active and inactive calls.
# How the values were obtained:
# Assay in all cases: NCI-60 one-dose screen, 48 h (100 = growth as untreated, 0 = no growth, -100 = all killed)
# Conditions in all cases: 10 µM
# NCI-H23 lung = tested on: NCI-H23 lung
# NCI-H226 lung = tested on: NCI-H226 lung
# NCI-H322M lung = tested on: NCI-H322M lung
# HOP-62 NSCLC = tested on: HOP-62 NSCLC
# NCI-H460 lung = tested on: NCI-H460 lung
# HOP-92 NSCLC = tested on: HOP-92 NSCLC
# NCI-H522 lung = tested on: NCI-H522 lung
# A549/ATCC NSCLC = tested on: A549/ATCC NSCLC
# 786-0 renal = tested on: 786-0 renal
# COLO 205 colon = tested on: COLO 205 colon
# DU-145 prostate = tested on: DU-145 prostate
# K-562 leukemia = tested on: K-562 leukemia
# MALME-3M melanoma = tested on: MALME-3M melanoma
# MDA-MB-231 breast = tested on: MDA-MB-231 breast
# RXF 393 renal = tested on: RXF 393 renal
# SF-268 CNS = tested on: SF-268 CNS
# SF-295 CNS = tested on: SF-295 CNS
# SF-539 CNS = tested on: SF-539 CNS
# UACC-257 melanoma = tested on: UACC-257 melanoma
# M14 melanoma = tested on: M14 melanoma
Compound,growth (NCI-H23 lung),growth (NCI-H226 lung),growth (NCI-H322M lung),growth (HOP-62 NSCLC),growth (NCI-H460 lung),growth (HOP-92 NSCLC),growth (NCI-H522 lung),growth (A549/ATCC NSCLC),growth (786-0 renal),growth (COLO 205 colon),growth (DU-145 prostate),growth (K-562 leukemia),growth (MALME-3M melanoma),growth (MDA-MB-231 breast),growth (RXF 393 renal),growth (SF-268 CNS),growth (SF-295 CNS),growth (SF-539 CNS),growth (UACC-257 melanoma),growth (M14 melanoma)
O=C(Nc1nc2ccc([N+](=O)[O-])cc2s1)Nc1cc(Cl)ccc1I,-53.2% (active),-50.9% (active),-9.64% (active),-44% (active),-2.31% (active),-32.5% (active),-52.8% (active),-9.31% (active),-49.4% (active),-98.1% (active),17.3%,-5.74% (active),-41% (active),-37% (active),-44.8% (active),1.99% (active),-71% (active),-74.3% (active),-36.5% (active),-52.7% (active)
CS(=O)(=O)Nc1ccc(-c2ccc3c(c2)ncn3-c2ccc(NC(=O)Nc3ccc(Cl)c(C(F)(F)F)c3)cc2)cc1,-70.3% (active),-51% (active),-42.9% (active),-87.1% (active),0.554% (active),-43.5% (active),-87.6% (active),-75.1% (active),-77.9% (active),-90.4% (active),-4.47% (active),-26% (active),-80.8% (active),-84.6% (active),-57.5% (active),2.56% (active),-77.5% (active),-88.8% (active),-57.2% (active),-95.3% (active)
COc1cc(-c2nc3cc(Cl)c(Cl)cc3[nH]2)ccc1OCc1nnc(-c2ccc(Br)cc2)o1,24%,-46.8% (active),38.8%,-28.1% (active),22.9%,-39.6% (active),8.01% (active),19.5%,-31% (active),51.4%,47.2%,6.47% (active),-78.2% (active),-38.9% (active),-77.7% (active),38.6%,-46.1% (active),-92.4% (active),4.56% (active),-9.79% (active)
COc1ccsc1/C=N/NC(=O)c1[nH]c2ccc(Br)cc2c1-c1ccccc1,9.07% (active),17.2%,34.3%,26.3%,0.114% (active),-5.64% (active),-34.4% (active),11.7%,1.8% (active),-32.4% (active),11.7%,1.22% (active),22.3%,3.17% (active),30.8%,17.2%,-7.83% (active),-18.5% (active),11.4%,5.95% (active)
COc1csc(/C=N/NC(=O)c2[nH]c3ccc(Br)cc3c2-c2ccccc2)c1,7.1% (active),23.1%,34.7%,24.9%,-5.74% (active),49.2%,-48.5% (active),13.7%,4.83% (active),-79.9% (active),7.13% (active),4.06% (active),30.9%,3.77% (active),23.3%,23.5%,-10.2% (active),-39.8% (active),34.8%,11.5%
Cc1nc(Nc2nc(C)c3ccc(OCCN4CCOCC4)cc3n2)[nH]c(=O)c1C,-66.6% (active),-47.2% (active),-10.8% (active),-34.5% (active),2.14% (active),3.9% (active),-52.3% (active),6.61% (active),-25.1% (active),0.287% (active),14.9%,14.1%,-69.8% (active),-67.1% (active),-78% (active),9.74% (active),-29.3% (active),-61.7% (active),-14.9% (active),18%
COc1cccc(-c2ccc(/C=N/NC(=O)c3[nH]c4ccc(Br)cc4c3-c3ccccc3)o2)c1,22.4%,31.4%,45.7%,12.8%,4.13% (active),54.4%,-42.8% (active),19.6%,9.39% (active),-40.6% (active),25.9%,3.8% (active),47.5%,23.6%,26.1%,33.5%,-14.6% (active),-67.7% (active),36.9%,16.7%
CC1=C2C(=C[C@@](C)(CO)[C@@H]2O)/C(=N\N)[C@](C)(O)C12CC2,-77.8% (active),-41.2% (active),-11.9% (active),-27% (active),-6.47% (active),-22.6% (active),-62.4% (active),5.73% (active),6.59% (active),-79.4% (active),1.63% (active),19.3%,-76.2% (active),-21% (active),-90.5% (active),-3.67% (active),-14.8% (active),-75.8% (active),-49.4% (active),5.88% (active)
